AID inhibitor – blocks human AID cytidine deaminase activity | Q9GZX7 | AID deamination FRET fluorescence, UDG-coupled, 4 h | actives 0.32% (n = 91,000) | Potency, µM (titrated, usually from 115 µM), most hits filed as inhibitors; note: nearly all actives have a fitted effect of over 25% in size
Target sequence (Q9GZX7 whole entry, looked up): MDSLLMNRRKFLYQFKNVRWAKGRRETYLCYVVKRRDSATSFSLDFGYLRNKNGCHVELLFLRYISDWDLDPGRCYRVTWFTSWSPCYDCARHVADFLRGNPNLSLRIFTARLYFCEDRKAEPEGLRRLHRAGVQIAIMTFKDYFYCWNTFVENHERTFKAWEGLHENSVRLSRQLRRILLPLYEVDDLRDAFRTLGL
UDG counter – blocks uracil-DNA glycosylase in AID counter-screen; FRET deamination/UDG coupled assay, UDG read, 4 h; actives 0.14% (n = 91,000); AID 1347430; Potency, µM (series often up to 115 µM), usual class: inhibitors; note: nearly all actives have a fitted effect of over 65% in size
Each line names hits and unclear results; the compound was inactive in the other large screens. Only some compounds are listed: those with a hit (about 0.4% of all), similar ones and a draw of the others. Calls come from the whole dose curve; as a rule, active = well fitted curve in the direction sought with a large enough effect; inconclusive = small, poorly fitted or top-dose-only effect, or another doubt; inactive = no such curve, though single readings can be large; an effect the other way counts as inactive or inconclusive.

CC(C)(C)c1ccc(C(=O)NCC(c2cccs2)S(=O)(=O)c2cccs2)cc1 (configuration not stated)	AID inhibitor inconclusive
CN(/C=C/C(=O)/C=C/N(C)c1ccccc1)c1ccccc1	none
O=c1oc2cc(OCc3nn[nH]n3)ccc2cc1-c1ccc2ccccc2c1	none
O=C(CCC(=O)OCC(=O)c1ccc([N+](=O)[O-])cc1)Nc1cc(C(F)(F)F)ccc1Cl	none
O=C1C(SCCO)=C(SCCO)C(=O)c2ccccc21	AID inhibitor 11.2µM
O=C(CSc1nnc(-c2ccccc2)o1)N1CCCc2ccccc21	AID inhibitor inconclusive
CC(NC(=O)c1ccc(NC(=O)C2CC2)s1)c1ccc(Cl)cc1 (configuration not stated)	none
Cc1cccn2cc(CN3CCN(S(=O)(=O)c4ccccc4)CC3)nc12	none
Cc1ccc(Nc2c(-c3c[nH]c4ccccc34)nc3cc(C)ccn23)cc1	AID inhibitor inconclusive, UDG counter 79.4µM
OCCCNC(=S)Nc1ccc(F)cc1	none
Cc1ccc(C)c(N2CCN(C(=O)C3CCN(Cc4nc(-c5cccc(Cl)c5)oc4C)CC3)CC2)c1	UDG counter 89.1µM
COc1ccccc1OCC(=O)N1CCC(c2nc3ccccc3o2)CC1	none
Cc1ccc(CSC2=Nc3ccccc3C3=NC(CCC(=O)NCc4cccs4)C(=O)N23)c(C)c1 (configuration not stated)	none
CCOC(=O)c1ccc(NC(=O)CC2Nc3cccc4cccc(c34)NC2=O)cc1 (configuration not stated)	AID inhibitor inconclusive
Cc1cccc(-c2noc(-c3cccc(F)c3)n2)c1	none
CC(=O)[C@]1(O)Cc2c(O)c3c(c(O)c2[C@@H](O[C@H]2C[C@H](N)[C@H](O)[C@H](C)O2)C1)C(=O)c1ccccc1C3=O	AID inhibitor 11µM
COc1ccc(OC)c(NC(=O)NC(C)C(=O)N2CCc3ccccc32)c1 (configuration not stated)	none
Cc1ccc(C)c(N2CCN(CCCNC(=O)c3ccc4nc(N5CCC(C)CC5)sc4c3)CC2)c1	AID inhibitor 32µM, UDG counter inconclusive
CCC(=O)Oc1c(Sc2ccc(Cl)cc2)c(C)nn1C(C)(C)C	UDG counter 79µM
COc1ccccc1N1CCN(CCCNC(=O)c2cnn(-c3ccc(C)c(C)c3)c2C2CCN(C(=O)OC(C)(C)C)CC2)CC1	AID inhibitor 50µM
COc1ccccc1NC(=O)Cn1nc(-c2ccc(C)cc2)c2c(c1=O)CCCC2	AID inhibitor inconclusive
CC(=O)N1CCc2c(sc3c2c(=O)n(Cc2ccccc2)c(=O)n3Cc2ccccc2Cl)C1	AID inhibitor 22µM
Cc1ccc(N(Cc2cccs2)C(=O)COc2cccc(C)c2)cc1	AID inhibitor inconclusive
Cc1ccc(-n2ncc(C(=O)NCCc3ccccc3)c2C2CCN(C(=O)OC(C)(C)C)CC2)c(C)c1	AID inhibitor 25µM
Oc1ccc(NCc2ccccc2OCc2ccc(Cl)cc2)cc1	AID inhibitor 32µM
CCCCOc1c(Cl)cc(C(=O)N(Cc2ccc(C)o2)C2CCS(=O)(=O)C2)cc1Cl (configuration not stated)	AID inhibitor inconclusive, UDG counter 89µM
COc1ccc(Nc2nc(NCCO)c3nccnc3n2)cc1	none
Cc1ccc(C)c(N2CCN(CCCNC(=O)c3cnn(-c4ccc(F)cc4)c3C3CCN(C(=O)OC(C)(C)C)CC3)CC2)c1	AID inhibitor 28µM
COc1ccc(-c2nn(-c3ccccc3)cc2C2NC(=O)NC(C)=C2C(=O)OC(C)C)cc1OC (configuration not stated)	AID inhibitor inconclusive
Cc1nc(-c2ccncc2)[nH]c(=O)c1CC(=O)N(C)C1CCCCC1	AID inhibitor 28µM
COc1ccc(OC)c(/C=C(\C#N)c2nc3ccccc3c(=O)[nH]2)c1	AID inhibitor 79µM
CCN(CC)c1ccc(C(=O)NCc2ccc3c(c2)CCN3C(=O)c2ccccc2)cc1	none
O=C(Cn1nc(Cc2cccnc2)c2ccccc2c1=O)N1CCN(c2ccc(F)cc2)CC1	none
Cc1cc2cc(N)ccc2[nH]1	none
NNc1ccc(S(=O)(=O)c2ccc(NN)cc2)cc1	none
CCN(Cc1ccccc1)C(=O)Cn1c(=O)c2c(ncn2C)n(C)c1=O	none
Cc1oc(-c2ccc(Cl)cc2)nc1CN1CCCC(C(=O)NCc2ccccc2)C1 (configuration not stated)	UDG counter 89.1µM
CCc1ccc(NC(=S)N(CC)c2ccccc2)cc1	none
CCCCN(C)CC(O)Cn1cc(/C=C/C(=O)c2ccc(OCC)cc2)c2ccccc21 (configuration not stated)	AID inhibitor inconclusive
O=C(/C=C/c1cccs1)Oc1ccccc1/C=C/C(=O)c1cc2ccccc2o1	none
COc1ccc(CNc2oc(/C=C/c3cccc(OC)c3)nc2C#N)cc1	UDG counter 89µM
Cc1ccc(C)c(N2CCN(CCCNC(=O)c3cnn(-c4cccc(Cl)c4)c3C3CCN(C(=O)OC(C)(C)C)CC3)CC2)c1	AID inhibitor 35µM
Oc1ccc(-c2nc(-c3ccc(Cl)cc3)cs2)cc1	none
C=Cc1ccc(CSc2nc(-c3ccc(Cl)cc3)nc3c2Cc2c(CO)cnc(C)c2O3)cc1	none

Screening data: PubChem BioAssay, National Center for Advancing Translational Sciences (NCATS)
